Results reported in the supplement of paper PMC10037445.
Over roughly 2,900 compounds, “NF-kB SEAP reporter activity, fold change vs agonist alone” has its median near 0.99; the highest 2% begin near 2.6. Only a selection was taken, and the highest values are over-represented in it overall.

Tests used:
RAW-Dual [1] = experiment: NF-kB SEAP reporter activity, fold change vs agonist alone; higher = enhanced NF-kB activity
Summary of the method: (§1)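 After 50 nL of library stock was delivered by pin tool to RAW-Dual macrophages (50,000 cells/well, DMEM, 384-well plates), a PRR agonist was added 1 h later and the plates were kept at 37 °C, 5% CO2. Twenty hours later, IRF was read from supernatant by QuantiLuc luminescence and NF-κB by QuantiBlue absorbance at 620 nm. Reporter activity is stated as fold change over agonist-alone wells. Wells with IncuCyte confluency under 70% of agonist controls in both mask sets were counted as cytotoxic.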

RAW-Dual [2] = experiment: NF-kB SEAP reporter activity, fold change vs agonist alone; cytotoxicity flag (confluency mask): not cytotoxic; library stock concentration (final ~1000-fold dilution): 10 mM; higher = enhanced NF-kB activity
Summary of the method: as §1

RAW-Dual [3] = experiment: NF-kB SEAP reporter activity, fold change vs agonist alone; cytotoxicity flag (confluency mask): cytotoxic (confluency <70% of control); library stock concentration (final ~1000-fold dilution): 10 mM; higher = enhanced NF-kB activity
Summary of the method: as §1

RAW-Dual [4] = experiment: NF-kB SEAP reporter activity, fold change vs agonist alone; cytotoxicity flag (confluency mask): not cytotoxic; library stock concentration (final ~1000-fold dilution): 2 mM; higher = enhanced NF-kB activity
Summary of the method: as §1

[5] = library stock concentration (final ~1000-fold dilution): 10 mM, cytotoxicity flag (confluency mask): not cytotoxic, agonist: Imiquimod (TLR7) […]
[6] = library stock concentration (final ~1000-fold dilution): 10 mM, cytotoxicity flag (confluency mask): not cytotoxic, agonist: MPLA (TLR4) […]
[7] = agonist: ODN 1826 (TLR9) 0.5 ug/mL
[8] = agonist: Pam2CSK4 (TLR2/6) 0.1 ug/mL
[9] = agonist: Pam3CSK4 (TLR2/1) 0.1 ug/mL
[10] = library stock concentration (final ~1000-fold dilution): 10 mM, cytotoxicity flag (confluency mask): cytotoxic (confluency <70% of control), agonist: Imiquimod (TLR7) […]
[11] = library stock concentration (final ~1000-fold dilution): 10 mM, cytotoxicity flag (confluency mask): cytotoxic (confluency <70% of control), agonist: MPLA (TLR4) […]

Compound: N#CC(C#N)=Cc1ccc(O)c(O)c1
- NF-kB SEAP reporter activity (RAW-Dual [1]; [5]): 0.89
- NF-kB SEAP reporter activity (RAW-Dual [1]; [6]): 1.33
- NF-kB SEAP reporter activity (RAW-Dual [2]; agonist: LPS (TLR4) 0.1 ug/mL): 1.19
- NF-kB SEAP reporter activity (RAW-Dual [2]; [7]): 0.619
- NF-kB SEAP reporter activity (RAW-Dual [2]; [8]): 0.821
- NF-kB SEAP reporter activity (RAW-Dual [2]; [9]): 0.937

Compound: CC(C)(C)c1cc(C=C(C#N)C#N)cc(C(C)(C)C)c1O
- NF-kB SEAP reporter activity (RAW-Dual [1]; [10]): 1.7
- NF-kB SEAP reporter activity (RAW-Dual [1]; [11]): 2.56
- NF-kB SEAP reporter activity (RAW-Dual [3]; agonist: LPS (TLR4) 0.1 ug/mL): 5.32
- NF-kB SEAP reporter activity (RAW-Dual [3]; [7]): 1.32
- NF-kB SEAP reporter activity (RAW-Dual [3]; [8]): 0.729
- NF-kB SEAP reporter activity (RAW-Dual [3]; [9]): 1.48

Compound: CC(C)(C)c1cc(C=C(C#N)C#N)cc(Br)c1O
- NF-kB SEAP reporter activity (RAW-Dual [1]; [10]): 2.04
- NF-kB SEAP reporter activity (RAW-Dual [1]; [11]): 2.25
- NF-kB SEAP reporter activity (RAW-Dual [3]; agonist: LPS (TLR4) 0.1 ug/mL): 2.48
- NF-kB SEAP reporter activity (RAW-Dual [3]; [7]): 1.29
- NF-kB SEAP reporter activity (RAW-Dual [3]; [8]): 0.571
- NF-kB SEAP reporter activity (RAW-Dual [3]; [9]): 0.667

Compound: CN1C(=O)C23CC4(C56CC78SSC(CO)(C(=O)N7C5Nc5ccccc56)N(C)C8=O)c5ccccc5NC4N2C(=O)C1(CO)SS3 (stereo not drawn)
- NF-kB SEAP reporter activity (RAW-Dual [1]; [10]): 0.117
- NF-kB SEAP reporter activity (RAW-Dual [1]; [11]): 0.183
- NF-kB SEAP reporter activity (RAW-Dual [3]; agonist: LPS (TLR4) 0.1 ug/mL): 0.372
- NF-kB SEAP reporter activity (RAW-Dual [3]; [7]): 0.141
- NF-kB SEAP reporter activity (RAW-Dual [3]; [8]): 0.0829
- NF-kB SEAP reporter activity (RAW-Dual [3]; [9]): 0.196

Compound: CCC1(O)C(=O)OCc2c1cc1n(c2=O)Cc2cc3ccccc3nc2-1 (stereo not drawn)
- NF-kB SEAP reporter activity (RAW-Dual [1]; library stock concentration (final ~1000-fold dilution): 2 mM, cytotoxicity flag (confluency mask): not cytotoxic, agonist: Imiquimod (TLR7) […]): 1.45
- NF-kB SEAP reporter activity (RAW-Dual [1]; library stock concentration (final ~1000-fold dilution): 2 mM, cytotoxicity flag (confluency mask): not cytotoxic, agonist: MPLA (TLR4) […]): 1.83
- NF-kB SEAP reporter activity (RAW-Dual [4]; agonist: LPS (TLR4) 0.1 ug/mL): 4.12
- NF-kB SEAP reporter activity (RAW-Dual [4]; [7]): 1.47
- NF-kB SEAP reporter activity (RAW-Dual [4]; [8]): 1.05
- NF-kB SEAP reporter activity (RAW-Dual [4]; [9]): 1.74

Compound: CCc1c2c(nc3ccccc13)-c1cc3c(c(=O)n1C2)COC(=O)C3(O)CC (stereo not drawn)
- NF-kB SEAP reporter activity (RAW-Dual [1]; [11]): 1.62
- NF-kB SEAP reporter activity (RAW-Dual [3]; agonist: LPS (TLR4) 0.1 ug/mL): 0.384
- NF-kB SEAP reporter activity (RAW-Dual [3]; [7]): 2.29
- NF-kB SEAP reporter activity (RAW-Dual [3]; [8]): 0.788
- NF-kB SEAP reporter activity (RAW-Dual [3]; [9]): 0.641

Compound: C=CC1CN2CCC3(C(=O)Nc4ccccc43)C2CC1/C(=C\OC)C(=O)OC (stereo not drawn)
- NF-kB SEAP reporter activity (RAW-Dual [1]; [5]): 0.91
- NF-kB SEAP reporter activity (RAW-Dual [1]; [6]): 1.1
- NF-kB SEAP reporter activity (RAW-Dual [2]; agonist: LPS (TLR4) 0.1 ug/mL): 0.951
- NF-kB SEAP reporter activity (RAW-Dual [2]; [7]): 0.904
- NF-kB SEAP reporter activity (RAW-Dual [2]; [8]): 0.882
- NF-kB SEAP reporter activity (RAW-Dual [2]; [9]): 0.928

Compound: CC(=O)O.Cc1cc2c(C(C)C)c(O)c(O)c(C=O)c2c(O)c1-c1c(C)cc2c(C(C)C)c(O)c(O)c(C=O)c2c1O
- NF-kB SEAP reporter activity (RAW-Dual [1]; [5]): 0.906
- NF-kB SEAP reporter activity (RAW-Dual [1]; [6]): 0.963
- NF-kB SEAP reporter activity (RAW-Dual [2]; agonist: LPS (TLR4) 0.1 ug/mL): 3.69
- NF-kB SEAP reporter activity (RAW-Dual [2]; [7]): 0.908
- NF-kB SEAP reporter activity (RAW-Dual [2]; [8]): 1.15
- NF-kB SEAP reporter activity (RAW-Dual [2]; [9]): 1.2

Compound: CC[C@H]1CN2CC[C@]3(C(=O)Nc4ccccc43)[C@@H]2C[C@@H]1/C(=C\OC)C(=O)OC
- NF-kB SEAP reporter activity (RAW-Dual [1]; [5]): 0.86
- NF-kB SEAP reporter activity (RAW-Dual [1]; [6]): 1.04
- NF-kB SEAP reporter activity (RAW-Dual [2]; agonist: LPS (TLR4) 0.1 ug/mL): 1.21
- NF-kB SEAP reporter activity (RAW-Dual [2]; [7]): 1.05
- NF-kB SEAP reporter activity (RAW-Dual [2]; [8]): 0.949
- NF-kB SEAP reporter activity (RAW-Dual [2]; [9]): 1.03

Compound: COc1cc2c(c(OC)c1OC)-c1ccc(OC)c(=O)cc1C(NC(C)=O)CC2 (stereo not drawn)
- NF-kB SEAP reporter activity (RAW-Dual [1]; [5]): 2.62
- NF-kB SEAP reporter activity (RAW-Dual [1]; [6]): 1.98
- NF-kB SEAP reporter activity (RAW-Dual [2]; agonist: LPS (TLR4) 0.1 ug/mL): 4.93
- NF-kB SEAP reporter activity (RAW-Dual [2]; [7]): 3.47
- NF-kB SEAP reporter activity (RAW-Dual [2]; [8]): 2.44
- NF-kB SEAP reporter activity (RAW-Dual [2]; [9]): 2.52

Compound: CN1C2CCC1CC(OC(=O)C(CO)c1ccccc1)C2.CN1C2CCC1CC(OC(=O)C(CO)c1ccccc1)C2.O.O=S(=O)(O)O (stereo not drawn)
- NF-kB SEAP reporter activity (RAW-Dual [1]; [5]): 0.838
- NF-kB SEAP reporter activity (RAW-Dual [1]; [6]): 0.986
- NF-kB SEAP reporter activity (RAW-Dual [2]; agonist: LPS (TLR4) 0.1 ug/mL): 0.923
- NF-kB SEAP reporter activity (RAW-Dual [2]; [7]): 0.83
- NF-kB SEAP reporter activity (RAW-Dual [2]; [8]): 0.79
- NF-kB SEAP reporter activity (RAW-Dual [2]; [9]): 1.05

Compound: CC12CCC3C(CCC4=C(O)C(=O)CCC43C)C1CCC2=O (stereo not drawn)
- NF-kB SEAP reporter activity (RAW-Dual [1]; [5]): 0.986
- NF-kB SEAP reporter activity (RAW-Dual [1]; [6]): 1.01
- NF-kB SEAP reporter activity (RAW-Dual [2]; agonist: LPS (TLR4) 0.1 ug/mL): 1.17
- NF-kB SEAP reporter activity (RAW-Dual [2]; [7]): 1.21
- NF-kB SEAP reporter activity (RAW-Dual [2]; [8]): 1.07
- NF-kB SEAP reporter activity (RAW-Dual [2]; [9]): 1.23

Compound: Nc1ncnc2c1ccn2C1OC(CO)C(O)C1O (stereo not drawn)
- NF-kB SEAP reporter activity (RAW-Dual [1]; [10]): 0.147
- NF-kB SEAP reporter activity (RAW-Dual [1]; [11]): 0.247
- NF-kB SEAP reporter activity (RAW-Dual [3]; agonist: LPS (TLR4) 0.1 ug/mL): 0.531
- NF-kB SEAP reporter activity (RAW-Dual [3]; [7]): 0.19
- NF-kB SEAP reporter activity (RAW-Dual [3]; [8]): 0.0753
- NF-kB SEAP reporter activity (RAW-Dual [3]; [9]): 0.156

Compound: Cl.NCCc1ccc(S(=O)(=O)F)cc1
- NF-kB SEAP reporter activity (RAW-Dual [1]; [5]): 1.07
- NF-kB SEAP reporter activity (RAW-Dual [1]; [6]): 1.23
- NF-kB SEAP reporter activity (RAW-Dual [2]; agonist: LPS (TLR4) 0.1 ug/mL): 1.6
- NF-kB SEAP reporter activity (RAW-Dual [2]; [7]): 1.01
- NF-kB SEAP reporter activity (RAW-Dual [2]; [8]): 1.03
- NF-kB SEAP reporter activity (RAW-Dual [2]; [9]): 1.9
